Measured values from PubChem BioAssay AID652054 (National Center for Advancing Translational Sciences (NCATS), 2013).
Where “and” joins values, the source holds several entries; their conditions need not be identical. Identical values can stand only once. Screen size: about 360,000 compounds; about 9,100 (2.5%) were called active. Inconclusive results (about 4%) are left out. Many of the other results were omitted from the sample, so actives are more common in it than they were. A number with no mark means an inactive call. No stated cut-off is given here; in the data, active means max response below about -50%; inconclusive means no clear call, values can overlap the other calls; inactive means above that.

Target: D(3) dopamine receptor (Homo sapiens) (UniProt P35462)
Assay: qHTS of D3 Dopamine Receptor Antagonist: qHTS
Conditions: D3R cells, DiscoveRx beta-arrestin luminescence, antagonist mode; hits give low values
Procedure, shortened: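 Cells plated overnight at 1500 cells/well, then exposed to library compounds with dopamine controls for 90 minutes at 37 degrees C. DiscoveRx reagent added for 30–60 minutes at room temperature; luminescence read, quantitative HTS format.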
On the % scale 0 is the no-effect control and ±100 the full control effect.

D(3) dopamine receptor (Homo sapiens), sequence (P35462 whole entry, looked up): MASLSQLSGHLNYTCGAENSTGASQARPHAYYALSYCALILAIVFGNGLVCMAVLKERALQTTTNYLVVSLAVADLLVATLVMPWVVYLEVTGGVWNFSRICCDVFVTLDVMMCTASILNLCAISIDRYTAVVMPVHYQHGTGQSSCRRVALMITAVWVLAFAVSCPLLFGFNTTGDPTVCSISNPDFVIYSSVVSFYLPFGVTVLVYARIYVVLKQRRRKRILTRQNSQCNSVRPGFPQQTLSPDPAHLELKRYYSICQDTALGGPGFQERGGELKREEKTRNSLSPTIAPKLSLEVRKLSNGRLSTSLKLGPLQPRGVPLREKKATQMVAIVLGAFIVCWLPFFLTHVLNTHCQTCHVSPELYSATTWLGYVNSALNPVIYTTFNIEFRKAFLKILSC

Row | Compound | max response, negative = inhibition
1 | Cc1ccc(CN2CCN(c3ncccn3)CC2)c(C)c1 | -14.2%
2 | CC1CCC(NC(=O)CNC(=O)c2ccc3ccccc3c2)CC1 (configuration not stated) | -70% (active)
3 | O=C1CC2(CCCC2)Oc2ccc(Cl)cc21 | 0%
4 | O=CN1CCN(C2CC(=O)N(c3ccc4c(c3)OCO4)C2=O)CC1 (configuration not stated) | -17.5%
5 | Cc1ccc(C(O)c2ncc(-c3ccccc3F)[nH]2)cc1F (configuration not stated) | -0.345%
6 | COc1ccc(-c2ccc(C(=O)NC(C)C)c3occc23)c(C)c1 | 19.9%
7 | CCc1cccc(C)c1NC(=O)COC(=O)CNC(=O)c1cccs1 | 5.78%
8 | CC1(C)CCSC(/C=C/c2ccccc2)=N1 | -74.9% (active)
9 | CS(=O)(=O)N1CCCCC1c1cc(C(=O)NCc2ccccc2)no1 (configuration not stated) | 13.9%
10 | CC(=O)N1CCN(CC(c2ccccc2)c2ccccc2)CC1 | 18.7%
11 | Oc1ccc2ccccc2c1N=Nc1nccs1 | -67.4% (active)
12 | CCCCC[C@H](C)N1C[C@@H](COCc2ccccc2)Oc2cc(N3CCC[C@@H]3CO)ccc2S1(=O)=O | 8.76%
13 | COc1cccc(C(NC(C)=O)c2nc(-c3cnc4ccccc4c3)cs2)c1 (configuration not stated) | 11.3%
14 | CC1CCC2(CC1)NC(=O)N(CC(=O)NCc1ccco1)C2=O (configuration not stated) | -7.59%
15 | CCc1nnc(NC(=O)c2ccco2)s1 | -7.74%
16 | CC(C)(O)C1=C[N+](=O)CC=C1 | -16.9%
17 | O=C(NCc1ccco1)C1(c2ccc(Cl)cc2)CCCC1 | -5.37%
18 | O=C(Nc1ccc(Sc2ccc(Br)cc2)cc1)c1ccco1 | 17.2%
19 | NC(=O)c1ccc(NC(=O)COC(=O)c2ccc([N+](=O)[O-])cc2)cc1 | -15.1%
20 | CCC(=O)N1CCC(C)(C(=O)Nc2cc(OC)c(OC)c(OC)c2)C1 (configuration not stated) | 16.4%
21 | CCn1c(=S)[nH]c2sc3c(c2c1=O)CCCCC3 | -15.3%
22 | COc1ccc(C(=O)NC(=O)CSc2nnc(-c3ccco3)n2-c2ccccc2)cc1 | -3.83%

Row | Compound | max response, negative = inhibition
23 | CCCCN(C)CCC(=O)Nc1ccc(Cl)cc1 | -52.6% (active)
24 | Cc1ccc(S(=O)(=O)N2CCOCC2)cc1C(=O)Nc1ccccc1N1CCCC1 | 13.7%
25 | OCCC1CN(Cc2cccc(OC3CCCC3)c2)CCN1Cc1ccsc1 (configuration not stated) | -81.9% (active)
26 | CC(C)C[C@H]1CNC(=S)N1C[C@H]1CCCN1C[C@H](Cc1ccc(O)cc1)N1C[C@H](Cc2ccc(O)cc2)N(CC2CCCCC2)C1=S | 4.99%
27 | C[C@@H]1CN([C@H](C)CO)C(=O)CCCn2nncc2CO[C@@H]1CN(C)S(=O)(=O)c1cccc(C#N)c1 | -18.1%
28 | O=C1[C@H]2[C@@H](c3ccc(C(F)(F)F)cc3)N[C@]3(CCCN(Cc4ccc(Br)cc4)C3=O)[C@H]2C(=O)N1Cc1ccccc1 | 29.8%
29 | COC(=O)N(C)C[C@@H]1OCc2cnnn2CCCC(=O)N([C@@H](C)CO)C[C@@H]1C | -14.7%
30 | COC(=O)c1nc(NC(=O)c2ccccc2)n[nH]1 | 24.5%
31 | NC(=O)CSc1nnc(NC(=O)c2ccc(Br)o2)s1 | 4.15%
32 | Cc1ccc(S(=O)(=O)N2CC[C@H]3[C@@H](C2)C(=O)C[C@@H](c2ccccc2)N3S(=O)(=O)c2ccc(C)cc2)cc1 | -19.4%
33 | Cc1cc(C)nc(N(C#N)CC(=O)Nc2ccccc2)n1 | -15.5%
34 | CC(=O)N/C(=C/c1ccc(OC(F)F)cc1)C(=O)O | -58.1% (active)
35 | COc1cc2[nH]c(=O)n(Cc3ccc(C(=O)NC4CCN(Cc5ccccc5)CC4)cc3)c(=O)c2cc1OC | -79.7% (active)
36 | COc1ccc(C2=Nc3ccccc3NC(=O)C2N(C(=O)c2cc3ccccc3[nH]2)c2ccccc2)cc1 (configuration not stated) | -13.2%
37 | C/C=C(\C)C(=O)NCCN1C2=NC[C@H](Cc3ccc(O)cc3)N2C[C@@H]1Cc1ccc(OC)cc1 | -17.1%
38 | O=C(COc1ccccc1[N+](=O)[O-])NC1CC1 | 16.3%
39 | O=C(CN1CCN(C(=O)c2cccc(F)c2)CC1)Nc1ccccc1F | 137%
40 | COc1ccc(NC2CCCN(C(=O)c3ccccc3-c3ncc[nH]3)C2)cc1 (configuration not stated) | -2.79%
41 | Cc1ccc(OCCNC(=O)CN2C(=O)NC3(CCCC3)C2=O)cc1 | -22.9%
42 | Cc1cc(=O)oc(C)c1C(=O)NC1CC(C)(C)NC(C)(C)C1 | -75.7% (active)
43 | COc1ccc(C(O)C(O)(C(=O)OC(C)C)c2ccc(C)cc2)cc1 (configuration not stated) | -17.4%
44 | CCOc1ccc(CCNC(=O)COC(=O)c2ccc(C)c(S(=O)(=O)N3CCOCC3)c2)cc1OCC | -5.11%

Row | Compound | max response, negative = inhibition
45 | O=[N+]([O-])c1ccc(N2CCNCC2)cc1NCc1cccnc1 | 1.82%
46 | CC1(C(=O)NS(=O)(=O)c2ccc(C#N)cc2)CCN1C(=O)CC1CCCC1 (configuration not stated) | -19%
47 | COCCNC(=O)C1C(=O)Nc2ccccc2C(=O)N1c1ccc2c(c1)OCCO2 (configuration not stated) | 5.54%
48 | COc1ccc(NS(=O)(=O)c2ccc(Oc3c(C#N)cccc3C#N)cc2)cc1 | 0.938%
49 | CN(Cc1cn(Cc2ccc(C(F)(F)F)cc2)nn1)C1CN(Cc2cn(Cc3ccc(C(F)(F)F)cc3)nn2)S(=O)(=O)C1 (configuration not stated) | 0%
50 | S=c1[nH]nc(-c2ccc(Cl)cc2)n1CC1CCCO1 (configuration not stated) | -72% (active)
51 | COc1ccc(CCNC(=O)Nc2ccc3c(c2)c(=O)n(C)n3C)cc1OC | 6.66%
52 | COc1ccc(-c2[nH][nH]c(=O)c2NC(=O)c2ccc([N+](=O)[O-])cc2)cc1 | -25.3%
53 | Cc1cccc(-c2cnc(C(O)c3ccc4ccccc4c3)[nH]2)c1 (configuration not stated) | -81.3% (active)
54 | COc1ccccc1NC(=S)N1CCN(C(c2ccccc2)c2ccccc2)CC1 | -5.17%
55 | N#CCCn1cnc2ccccc21 | -1.87%
56 | COCCCNc1ccn2nc(-c3ccc(CC(C)C)cc3)cc2n1 | 31.5%
57 | CCOC(=O)C1=CC[C@@H](c2ccccc2)N(S(=O)(=O)c2ccc(C)cc2)[C@H]1c1ccc(CC)cc1 | 4.64%
58 | C=C1C(=O)[C@]23C[C@H]1CCC2[C@@]1(C)C(C[C@@H]3O)[C@](C)(C(=O)O)CC[C@@H]1O (some centres not stated) | -16.7%
59 | CC(C)CN1CCC1(C)C(=O)Nc1ccc(OC(F)F)cc1 (configuration not stated) | 12.7%
60 | O=C(NCCNc1ccc([N+](=O)[O-])cc1)c1cccc2c(Br)cccc12 | -58.2% (active)
61 | CCc1nn(CCCN2CCN(c3cccc(Cl)c3)CC2)c(=O)n1CCOc1ccccc1 | -77.2% (active) and -89.6% (active)
62 | CCOc1ccccc1OCC(=O)Nc1ccccc1C(=O)NC1CC1 | 2%
63 | CCCCNCCS(=O)(=O)NCc1ccccc1 | -71.2% (active)
64 | CC(=O)Nc1cccc(-c2cc(NC(C)=O)c3ncc(-c4ccccc4)n3c2)c1 | 10.2%
65 | CN(C)CCOC(=O)C(c1ccccc1)C1(O)CCCC1 (configuration not stated) | -12.5%
66 | O=C(CNC(=O)c1ccc2ccccc2c1)Nc1ncccc1O | 8.18%

Row | Compound | max response, negative = inhibition
67 | CCN1CCN(CCCCOc2ccccc2F)CC1 | -71.5% (active)
68 | Cc1ccc(CN2CCN(Cc3cccc(C)n3)CC2CCO)cc1 (configuration not stated) | -24.5%
69 | Cc1ccc(-c2nnc(CN3CCN(C)CC3)o2)cc1 | 0%
70 | CCCc1nc2c3ccccc3ccn2c1Cc1ccccc1C(F)(F)F | -26.6%
71 | COc1ccc(NC(=O)C2Cc3c(-c4ccc(Cl)cc4)ccnc3O2)cc1 (configuration not stated) | 28.4%
72 | CCCOc1ccc(F)cc1-c1cc(C(=O)Nc2ccc(F)cc2)[nH]n1 | 12.6%
73 | CCc1oc(-c2ccc(OC)cc2)c(C(=O)OCCCCCO)c1C(C)OCCO (configuration not stated) | 14.5%
74 | COc1ccccc1CNc1nc(Nc2ccccc2Cl)c2sccc2n1 | 51.2%
75 | Cc1ccccc1NC(=O)Cc1nc(COC(=O)C(C)(C)Oc2ccc(Cl)cc2)cs1 | 24.6%
76 | O=C(/C=C/NNC(=O)c1cccc(Br)c1)c1ccccc1 | 0%
77 | COc1ccc(C(O)c2nc(-c3ccc(OC)nc3)cs2)cc1 (configuration not stated) | -0.57%
78 | C[C@H](CO)N1C[C@H](C)[C@@H](CN(C)C(=O)C2CCCCC2)OCc2cnnn2CCCC1=O | -18.3%
79 | CC(C)C[C@@H]1Cc2[nH][nH]c(=O)c2[C@H](CCc2ccccc2)O1 | -13%
80 | CN1CCN(/N=C2/C(=O)Nc3ccc([N+](=O)[O-])cc32)CC1 | -3.16%
81 | N#Cc1cccc(NC(=O)C2CCCN(C(=O)c3ccc(Cl)cc3)C2)c1 (configuration not stated) | 0.782%
82 | CCC(C)CN1C(=O)CN(S(C)(=O)=O)CC1(C)C(=O)Nc1ccc2c(c1)OCCO2 (configuration not stated) | 15.4%
83 | CCC(=O)N1Cc2cc(C(=O)NCc3cccc(F)c3)nc(-c3cccc(C4=CCCC4)c3)c2[C@H]1CCO | -8.57%
84 | O=C(CN1CCN(Cc2ccccc2)CC1)Nc1ccc(F)c(F)c1 | -16.4%
85 | Cc1cc(S(=O)(=O)Nc2ccc(C(=O)NCC(c3ccco3)N3CCCC3)cc2)ccc1F (configuration not stated) | 1.86%
86 | CCOc1ccc(CN2CCCN(C)CC2)cc1 | -29.1%
87 | O=C(Nc1ccc(F)cc1F)N1CCCN(CCOc2ccccc2)CC1 | -70.2% (active)
